Screening results: PubChem BioAssay, several laboratories
Sampled rows, rich in hits. Any-hit rate of the full collection: about 0.59%.
FXIa inh mix: FXIa protease inhibitors in compound pools, primary screen, biochemical, 10-compound mixtures | Coagulation factor XI (Homo sapiens), P03951 | purified FXIa, fluorogenic substrate, pooled mixtures | inhibition, % at 5 µM | 0.19% of 62,000 active;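 further: each value is inhibition by a whole ten-compound pool holding the compound; 0% = enzyme with no mixture and 100% = wells lacking enzyme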
Smad3 FoxH1 inh: Smad3/FoxH1 peptide binding inhibitors, primary screen, biochemical, TR-FRET | 0.29% of 88,000 active | TR-FRET Smad3/Dy647-FoxH1 peptide binding, europium anti-His | AID 630, 2007 | Mothers against decapentaplegic homolog 3 (Homo sapiens), P84022 | inhibition, % at 25 µM;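 active means compounds that reduce the energy-transfer binding signal between the protein and its labelled peptide by more than half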;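 further: 0% = Smad3 plus labelled peptide maximal FRET and 100% = peptide-only background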
Ec RNAP inh: E. coli RNAP inhibitors, biochemical; E. coli RNA polymerase, fluorescence transcription assay; inhibition, %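 (tested at 10 µM)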; 0.2% of 62,000 active; AID 559, 2006; in the data active means inhibition above about 20%;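 further: 0% = enzyme without compound and 100% = no enzyme blank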
Target sequence (P0A8V2 whole entry, looked up): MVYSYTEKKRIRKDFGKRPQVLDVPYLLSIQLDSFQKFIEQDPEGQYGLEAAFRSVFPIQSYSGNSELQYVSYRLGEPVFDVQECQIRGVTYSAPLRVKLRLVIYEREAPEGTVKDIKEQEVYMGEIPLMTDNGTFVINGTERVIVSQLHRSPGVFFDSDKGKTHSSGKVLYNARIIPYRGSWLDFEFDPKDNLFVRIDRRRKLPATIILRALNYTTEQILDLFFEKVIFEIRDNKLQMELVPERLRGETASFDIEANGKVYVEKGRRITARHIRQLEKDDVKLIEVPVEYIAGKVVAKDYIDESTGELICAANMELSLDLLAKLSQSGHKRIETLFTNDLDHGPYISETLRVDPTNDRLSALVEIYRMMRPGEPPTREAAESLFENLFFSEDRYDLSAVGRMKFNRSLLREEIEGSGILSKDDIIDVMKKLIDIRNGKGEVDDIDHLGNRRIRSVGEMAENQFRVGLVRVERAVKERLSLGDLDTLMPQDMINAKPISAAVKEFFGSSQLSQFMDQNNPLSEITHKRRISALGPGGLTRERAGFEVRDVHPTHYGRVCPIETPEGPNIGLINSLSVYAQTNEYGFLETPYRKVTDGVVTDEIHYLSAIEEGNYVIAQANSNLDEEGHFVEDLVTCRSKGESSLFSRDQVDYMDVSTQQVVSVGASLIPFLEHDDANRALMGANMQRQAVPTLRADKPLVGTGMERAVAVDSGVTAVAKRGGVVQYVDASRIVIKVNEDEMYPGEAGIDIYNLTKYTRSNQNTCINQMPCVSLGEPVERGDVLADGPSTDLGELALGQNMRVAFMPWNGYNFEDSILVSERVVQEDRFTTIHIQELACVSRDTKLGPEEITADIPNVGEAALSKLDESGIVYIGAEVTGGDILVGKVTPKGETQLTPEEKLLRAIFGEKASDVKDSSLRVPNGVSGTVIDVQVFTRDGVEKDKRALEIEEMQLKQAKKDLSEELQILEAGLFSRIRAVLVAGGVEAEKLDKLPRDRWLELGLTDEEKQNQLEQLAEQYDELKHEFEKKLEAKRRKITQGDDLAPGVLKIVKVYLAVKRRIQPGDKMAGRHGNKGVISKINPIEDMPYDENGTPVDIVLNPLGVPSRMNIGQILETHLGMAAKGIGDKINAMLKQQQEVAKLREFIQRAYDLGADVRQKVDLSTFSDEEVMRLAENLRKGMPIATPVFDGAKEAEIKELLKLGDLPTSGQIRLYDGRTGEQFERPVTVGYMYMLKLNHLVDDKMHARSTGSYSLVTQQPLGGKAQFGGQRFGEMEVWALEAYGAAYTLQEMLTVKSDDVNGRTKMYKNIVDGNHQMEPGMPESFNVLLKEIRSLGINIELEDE
FXIIa mix inh: human factor XIIa inhibitors, primary screen, biochemical, pooled compound mixtures, fluorogenic substrate; purified FXIIa; inhibition, % at 5 µM; 0.2% of 62,000 active; AID 684, 2007;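 further: 0% = enzyme without compound and 100% = no enzyme blank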
An asterisk follows results filed as active; [ ] = remark or other dose. Unless noted, no stated cut-off is given here; in the data, active means inhibition above about 20% (passing the limit was not always enough); inactive means the rest.

Screening CCOC(=O)c1c(C)oc2c1c(C(c1cccnc1)N1CCCCC1)c(O)c1ccccc12 (stereo not given) returned Smad3 FoxH1 inh 73.8*.
Screening O=C1NCCCc2nc(Oc3ccccc3)sc21 returned FXIa inh mix 4.6, Smad3 FoxH1 inh -4.9, Ec RNAP inh 8.1 and FXIIa mix inh -13.9.
`Cc1cc(=O)oc(C)c1C(=O)NCCCN1CCN(c2ccccc2F)CC1` gave FXIa inh mix 37.1*, Smad3 FoxH1 inh -13.3, Ec RNAP inh 1.4 and FXIIa mix inh 7.4.
C/C(=N\S(=O)(=O)c1ccc(Cl)c(Cl)c1)OCC(C)(C)C was read as Smad3 FoxH1 inh 3.3.
Screening O=C(O)c1ccc2c(c1C(=O)O)C(=O)OC2(c1ccc(O)cc1)c1ccc(O)cc1 returned Smad3 FoxH1 inh 77.9*.
Screening CC1(C)CCC(=O)N[C@H]1CC(=O)C[C@@H]1NC(=O)CCC1(C)C returned Smad3 FoxH1 inh -1.8.
Screening Cc1cc(C)cc(-n2c3nc4ccccc4nc3c3c(=O)n(Cc4ccco4)cnc32)c1 returned FXIa inh mix 3.6, Smad3 FoxH1 inh 13.9, Ec RNAP inh 7.8 and FXIIa mix inh 13.3.
Screening Clc1ccc(-c2nc3nc4ccccc4nc3n2Cc2ccco2)cc1 returned FXIa inh mix 7.5, Smad3 FoxH1 inh 1.3, Ec RNAP inh 4.8 and FXIIa mix inh 1.2.
For CC1(C)N=C(N)N=C(N)N1c1cccc(OCc2cccc([N+](=O)[O-])c2)c1 the results were Smad3 FoxH1 inh 33.1.
COc1ccc(CCn2c(SCC(=O)Nc3cc(C)on3)nc3ccccc3c2=O)cc1OC was read as FXIa inh mix 4.5, Smad3 FoxH1 inh -3.1, Ec RNAP inh 4.5 and FXIIa mix inh -16.8.
For Cc1ccc(-c2nc3nc4ccccc4nc3n2Cc2ccco2)cc1 the results were FXIa inh mix 10.2, Smad3 FoxH1 inh 64.3*, Ec RNAP inh -8.7 and FXIIa mix inh 0.6.
For C[N+](C)(C)/N=C/c1ccc(O)c(O)c1 the results were Smad3 FoxH1 inh 12.5.
O=C(O)[C@@H]1[C@H](C(=O)NCc2cccnc2)[C@@H]2CC[C@H]1O2 was read as Smad3 FoxH1 inh -4.4.
For Cc1cccn2c(=O)c3cc(C(=O)Nc4ccc(N(C)C)cc4)n(C)c3nc12 the results were FXIa inh mix -8.8, Smad3 FoxH1 inh 62.5*[fluorescence artefact?], Ec RNAP inh 7.3 and FXIIa mix inh -0.8.
Screening Cc1sc(NC(=O)c2ccco2)c(CN2CCN(c3ccccn3)CC2)c1C returned FXIa inh mix 46.4*, Smad3 FoxH1 inh 5.8, Ec RNAP inh 2.4 and FXIIa mix inh 3.5.
Screening O=C(C1Cc2ccccc2CN1S(=O)(=O)c1ccc(F)cc1)N1CCCCCC1 (stereo not given) returned FXIa inh mix 6.5, Smad3 FoxH1 inh 77.0*[fluorescence artefact?], Ec RNAP inh 7.5 and FXIIa mix inh 1.7.
Screening CN(CC(=O)NC1CCCc2ccccc21)S(=O)(=O)c1ccc2c(c1)c(=O)n(C)c(=O)n2C (stereo not given) returned FXIa inh mix 7.5, Smad3 FoxH1 inh 2.0, Ec RNAP inh 1.7 and FXIIa mix inh 26.4*.
CCC(Cc1ccccc1)NC(=O)CN(C)S(=O)(=O)c1ccc2c(c1)c(=O)n(C)c(=O)n2C (stereo not given) was read as Smad3 FoxH1 inh -8.5.
O=c1cc(N2CCC(Cc3ccccc3)CC2)[nH]c(=O)n1C1CCCCC1 was read as FXIa inh mix -0.7, Smad3 FoxH1 inh 12.4, Ec RNAP inh -0.2 and FXIIa mix inh 3.1.
For O=C(CNC(=O)c1cccs1)NCCN1CCN(c2ccccc2F)CC1 the results were FXIa inh mix 20.5*, Smad3 FoxH1 inh -1.1, Ec RNAP inh 8.8 and FXIIa mix inh 9.2.
For Nc1nc(SCC(=O)C2CCC(Br)CC2)c2[nH]cnc2n1 (stereo not given) the results were Smad3 FoxH1 inh 8.3.
CCCCOc1ccccc1C1C(C(=O)OC)=C(C)N(C)C(C)=C1C(=O)OC was read as FXIa inh mix -5.6, Smad3 FoxH1 inh -1.1, Ec RNAP inh 1.9 and FXIIa mix inh -17.8.
CC(C)[C@@H](C)/C=C/[C@@H](C)[C@@H]1CC[C@@H]2C3=CC=C4C[C@@H](O)CC[C@]4(C)[C@@H]3CC[C@]21C was read as Smad3 FoxH1 inh 21.1.
Screening COc1ccccc1-c1nc(-c2ccc(Br)cc2)no1 returned FXIa inh mix 2.6, Smad3 FoxH1 inh 3.1, Ec RNAP inh 8.0 and FXIIa mix inh 28.6*.
`Cc1ccc(Cn2c3ccccc3c3cn[nH]c(=O)c32)cc1` gave FXIa inh mix 6.9, Smad3 FoxH1 inh -2.4, Ec RNAP inh 73.7* and FXIIa mix inh -0.3.
COc1ccc(-n2c(CNC(=O)c3ccc(S(=O)(=O)N4CCCC4)cc3)n[nH]c2=S)cc1 was read as FXIa inh mix -5.3, Ec RNAP inh 4.2 and FXIIa mix inh 21.9*.
NC[C@H]1O[C@H](n2cnc3c(=O)[nH]c(N)nc32)[C@@H](O)[C@@H]1O was read as Smad3 FoxH1 inh -5.5.
`O=C(NCCN1CCOCC1)c1ccc(-c2ccccc2)cc1` gave FXIa inh mix -3.2, Smad3 FoxH1 inh -3.0, Ec RNAP inh 2.6 and FXIIa mix inh -31.5.
For O=C(CCSCCc1ccccn1)Nc1ccccn1 the results were FXIa inh mix 0.5, Smad3 FoxH1 inh -0.5, Ec RNAP inh 3.9 and FXIIa mix inh -14.4.
Screening COC(=O)C1=C(C)N(C)C(C)=C(C(=O)OC)C1c1ccccc1C returned FXIa inh mix 23.6*, Smad3 FoxH1 inh 3.8, Ec RNAP inh 7.7 and FXIIa mix inh 2.5.
`O=C(CSc1nc2ccccc2o1)Nc1ccccc1N1CCCCCC1` gave FXIa inh mix 38.0*, Smad3 FoxH1 inh 3.7, Ec RNAP inh 4.1 and FXIIa mix inh 1.7.
CCC1=NNc2cccc3c(OC)ccc1c23 was read as Smad3 FoxH1 inh 65.5*[fluorescence artefact?].
Cc1sc2ccccc2[n+]1CCC(=O)O was read as Smad3 FoxH1 inh 72.5*.
CCn1c(COc2ccccc2)nnc1SCC(=O)C(C)(C)C was read as FXIa inh mix 9.3, Smad3 FoxH1 inh 58.7*[fluorescence artefact?], Ec RNAP inh 0.6 and FXIIa mix inh 5.5.
Screening CN1C[C@H](c2ccccc2)C(O)([C@]2(c3ccccc3)CN(C)C[C@H](c3ccccc3)C2=O)[C@H](c2ccccc2)C1 (stereo not given in full) returned Smad3 FoxH1 inh 6.1.
For Cc1noc(C)c1COC(=O)c1cccnc1SCC(=O)Nc1ccc2c(c1)OCO2 the results were FXIa inh mix 5.2, Smad3 FoxH1 inh 50.5*, Ec RNAP inh 3.5 and FXIIa mix inh -1.1.
For COc1nc(Nc2ccc(C(C)=O)cc2)nc(OC)n1 the results were FXIa inh mix 0.9, Ec RNAP inh 36.0* and FXIIa mix inh 8.4.
`O=C(Nc1ccccc1O)c1cc(S(=O)(=O)N2CCOCC2)ccc1Cl` gave FXIa inh mix 10.5, Smad3 FoxH1 inh -4.7, Ec RNAP inh 1.4 and FXIIa mix inh -18.4.
For O=C(C[N+]12CN3CN(CN(C3)C1)C2)c1ccc(-c2ccccc2)cc1 the results were Smad3 FoxH1 inh 76.6*.
For NS(=O)(=O)c1cc(Br)c(N=Nc2ccc(O)c3ncccc23)c(Br)c1 the results were Smad3 FoxH1 inh 76.9*.
O=c1[nH]c2[nH]c(=S)[nH]c(=S)c2[nH]1 was read as Smad3 FoxH1 inh 67.7*.
C/C(CC/C(C)=N/O)=N\O was read as Smad3 FoxH1 inh 15.6.
CCOC(=O)c1c(NC(=O)c2cccs2)sc2c1CC(C)(C)OC2 was read as FXIa inh mix 21.3*, Smad3 FoxH1 inh 12.9, Ec RNAP inh 2.9 and FXIIa mix inh -20.4.
